Out of some 65,000 compounds screened, about 2,100 (3.2%) showed an effect of 50% or more. The median lay at about -52%. The sample holds strong results, similar compounds and a random draw of the others, so the mix is not that of the screen.

The test system of the assay is Plasmodium falciparum. Kind of assay: Screen against P. falciparum Asexual Blood Stage (ABS), at 5uM. In kind it is functional, Dd2. To be noted: tested at 5 uM.
For `c1cc(CN2C[C@H](OCC3CCOCC3)[C@H]3COC[C@H]32)co1`, the INHIBITION was -93%.
The result for `Cc1nnc(N2CC[C@H](OCC3CC3)[C@@H](Cc3ccccc3)C2)s1` reads -3.27%; that for `COc1ccc(C2CCCN2C(=O)NCCCn2ccnc2)cc1` (stereo not drawn), 61.9%; that for `Cc1cccc(CN2CCc3nnc(CN4CCCC4=O)n3CC2)n1`, -48.8%.
The result for `O=C1CC2(CCCCN2C(=O)Cc2ccccc2)CN1c1cccnc1` (stereo not drawn) reads -37.3%.
The result for `Cc1ccc(NC2CCN(C(=O)c3ccc(Cl)o3)CC2)nn1` reads -6.11%.
Consider `c1ccc(N2CCCC2)c(NCc2ccncc2)c1`, for which the INHIBITION is listed as -27.2%.
The result for `O=C(c1cccc(F)c1Cl)N(CCO)CC1CC1` reads 9.7%; that for `CCn1nc(C)c(CN2CCC(c3ccn[nH]3)C2)c1C` (stereo not drawn), -30.2%; that for `Cc1c(C)n(Cc2ccccn2)c2nc3c(c(N)c12)CCCC3`, 46.7%.
With `CCc1cccc(N2CCC(NC(=O)c3ccoc3C)CC2)c1`, the INHIBITION came out at -16.9%.
The result for `Cc1nn(C)c(N2CCCN(C)CC2)c1CNC(=O)CCC(C)C` reads -12.6%; that for `Cc1nc(C)n(CC2CCCN(CC(=O)Nc3ccncc3)C2)n1` (stereo not drawn), 60.6%; that for `C[C@@H]1CN(c2nc(N)nc3c2CCC3)CC[C@@]1(O)C1CCC1`, 68.5%.
For the compound `CC(=O)N1CCCC1c1nnn2cc(-c3ccncc3)ccc12` (stereo not drawn), the INHIBITION is listed as -69.2%.
The value for `Cc1ccc(Oc2c(F)cccc2OC[C@@H](N)CC(C)C)cc1` was 65.9%.
With `CCCC(=O)N1CC[C@@H]2[C@H](CC1)N(Cc1cccc(C)n1)CCS2(=O)=O`, the INHIBITION is recorded as -82%.
On to `c1cc(CNCC2CNc3ccnn3C2)cc(OC2CCCC2)n1` (stereo not drawn), for which the INHIBITION is listed as -58.6%.
`CS(=O)(=O)NCC1CCCCN1Cc1cccc(C#N)c1` (stereo not drawn): the INHIBITION is -92.3%.
The result for `Cc1nc2ccccc2nc1CN1CCCC1c1c(C)nn(C)c1C` (stereo not drawn) reads 58.1%; that for `COc1ccsc1C(=O)N1CCCC(n2cncn2)C1` (stereo not drawn), -121%.
In the case of `CN(C)C(=O)N1CC2(CCNCC2)c2cc(F)ccc21`, the INHIBITION was -81.2%.
The result for `CN(C)CCN1CCCC12CCN(C(=O)c1ccoc1)CC2` reads -39%; that for `CC(CNC1CCN(Cc2ccncc2)CC1)c1ccc(F)cc1F` (stereo not drawn), 70%; that for `Clc1ccc(C2(NCc3noc(C4CC4)n3)CCOCC2)cc1`, 3.57%.
The value for `Cc1[nH]c(=O)[nH]c(=O)c1CN1CCCC(CCc2c(F)cccc2F)C1` (stereo not drawn) was -44.3%; that for `O=C(Nc1cccc2c1CCCC2)c1cccnc1N1CCCNCC1` was 53.6%; that for `Cc1cc(O)c(OCC(=O)Nc2nc3c(s2)CCCCC3)cn1` was -94.4%.
The result for `Cc1nn(-c2ccccc2)c(C)c1-c1ccnc(N2CCC(O)CC2)n1` reads -309%; that for `CCNC(=O)NC(=O)CN1CCC(c2cccc(F)c2)C1` (stereo not drawn), -4.74%; that for `Cc1cc(C)n(CC2CCCN2C(=O)c2c(C)noc2C)n1` (stereo not drawn), -97.8%.
For `Cn1cc(CCCN2CCCC(c3cc(C(F)(F)F)[nH]n3)C2)cn1` (stereo not drawn), the INHIBITION turned out to be 33.1%.
The value for `Cc1csc(N2CCCN(c3cc(C)nc(C)c3C#N)CC2)n1` was -45.8%; that for `Cc1cc2n(n1)CC(CNC1CCN(Cc3ccncc3)CC1)CN2` (stereo not drawn) was -0.937%; that for `Cc1nc(NS(=O)(=O)c2cccc(F)c2C)no1` was -25.8%.
The result for `COc1ccccc1C1(CNCc2ccc([S+](C)[O-])cc2)CC1` (stereo not drawn) reads 69.5%; that for `COc1ccc(-c2n[nH]c(C)c2CC(=O)NCC2CCOCC2)cc1`, 6.29%.
The result for `Cc1ccc(C(CNCc2ncc[nH]2)N2CCOCC2)s1` (stereo not drawn) reads 34.5%.
Regarding `O=C(Cn1nc(-c2ccc(F)cc2)oc1=O)NCc1ccc(F)cc1`, the INHIBITION is recorded as -11.2%.
Turning to `CN(C)C(CNCc1nc(-c2ccsc2)no1)c1ccsc1` (stereo not drawn), the INHIBITION worked out at 55.4%.
The value for `CN([C@@H]1CC[C@@H](N2CCCC2)[C@@H]1O)S(=O)(=O)c1ccccc1` was 51.6%.
The result for `CC1(C(=O)NCc2cccc(C(F)(F)F)c2)CCOCC1` reads -26.5%; that for `Cc1cc(-c2nn(C)c(Cl)c2CN2CC[C@H](CO)[C@@H](O)C2)no1`, -69.4%.
The value for `CNC(=O)c1cccc(CNC(C)c2cc(Cl)ccc2OC)c1` (stereo not drawn) was -5.94%; that for `Cc1ccc2c(c1)C(NC(=O)N(C)C)CC21CCN(C(C)C)CC1` (stereo not drawn) was -82%; that for `Cc1nn(C)c(C)c1NC(=O)c1cccc(CN2CC[C@H](O)C2)c1` was -133%.
With `FC(F)c1nnc2ccc(N3CCC4(CCCCC4)C3)nn12`, the INHIBITION was found to be 61.4%.
Turning to `COC(=O)c1cc(C(=O)N2CCCCCC2)n(-c2ccccc2)n1`, the INHIBITION is reported as -126%.
With `Cc1nccn1CCC1CCCCN1Cc1cnc(N(C)C)nc1` (stereo not drawn), the INHIBITION came out at 4.12%.
The value for `Cc1cccc(Nc2ccc(C3CCN(Cc4ncc[nH]4)CC3)nc2)n1` was 51.8%; that for `COC(=O)c1cc(C(=O)N2CCC(C)CC2)n(-c2ccccc2)n1` was 43.3%.
The result for `CC1=N[C@@]2(CC[C@@H]3CN(Cc4ccccc4)C[C@@H]32)C(=O)N1CC1CC1` reads 17.7%; that for `CC(=O)N1CCN(CCNS(=O)(=O)c2cccc(F)c2)CC1`, -72.6%.
As to `COc1cccc(CN2C[C@H]3CCNCC[C@H]3S2(=O)=O)c1`, the INHIBITION is given as 17.1%.
For `Cc1ccc(CN(CCCn2ccnc2)Cc2c[nH]nc2C(C)(C)C)s1`, the INHIBITION is on record as 33.5%.
On to `Cn1cc(N2C(=O)CC[C@@H]3[C@H]2CCN3C(=O)c2cscn2)cn1`, for which the INHIBITION is recorded as -22.8%.
The result for `Cc1noc(C)c1CN1CCc2ncnc(-c3ccncc3)c2CC1` reads -104%.
`Cc1nc(C)n(CC2CCCN2Cc2cc(-c3cccs3)on2)n1` (stereo not drawn): the INHIBITION is reported as 65.2%.
